Reference: PubChem BioAssay AID1159580 (chemical genetic matrix, 2015)
“And” between values parts separate entries of the source, which are not always exact repeats. Equal values may be shown once. Screen size: about 5,500 compounds; about 2,000 (36%) were called active. Roughly 18% stayed inconclusive and do not appear here. Rule as the data show it: active = normalized growth mostly below about 0.91 (no sharp cut-off); inconclusive = no clear call, values can overlap the other calls; inactive = mostly above about 0.92. This is one part of the list.

Assay: chemical genetic growth profiling, strain panel (AID 1159580);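 also: tested at 20 µM; growth read once vehicle control cultures reached saturation at 30 °C; 1 = growth at the plate median or of vehicle wells; lower values mean less growth of the strain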
Conditions: S. cerevisiae deletion strains, growth OD

Measured: normalized growth

c1coc(CNc2ncnc3nc[nH]c23)c1
inactive: locus YAL013W, strain DEP1, hits give low values 0.998 | locus YAL021C, strain ccr4, hits give low values 0.995 | locus YAL026C, strain drs2, hits give low values 0.997 | locus YAL030W, strain snc1, hits give low values 1 | locus YBL061C, strain skt5, hits give low values 0.997 | locus YBR009C, strain hhf1, hits give low values 0.988 | locus YBR021W, strain FUR4, hits give low values 1.02 | locus YBR023C, strain chs3, hits give low values 0.996 | locus YBR171W, strain sec66, hits give low values 0.994 | locus YBR229C, strain ROT2, hits give low values 1.01 | locus YBR231C, strain swc5, hits give low values 1 | locus YBR279W, strain paf1, hits give low values 1 | locus YCL011C, strain gbp2, hits give low values 1 | locus YCL016C, strain dcc1, hits give low values 1 | locus YCL029C, strain bik1, hits give low values 0.991 | locus YCL061C, strain MRC1, hits give low values 1.01 | locus YCL069W, strain vba3, hits give low values 0.999 | locus YCR088W, strain abp1, hits give low values 0.991 | locus YDL005C, strain med2, hits give low values 0.995 | locus YDL035C, strain GPR1, hits give low values 1.01 | locus YDL040C, strain nat1, hits give low values 0.996 | locus YDL074C, strain BRE1, hits give low values 0.997 | locus YDL101C, strain DUN1, hits give low values 0.995 | locus YDL134C, strain PPH21, hits give low values 1.01 | locus YDL185W, strain tfp1, hits give low values 0.964 | locus YDL192W, strain arf1, hits give low values 0.99 | locus YDR001C, strain nth1, hits give low values 0.993 | locus YDR069C, strain doa4, hits give low values 1 | locus YDR101C, strain arx1, hits give low values 0.996 | locus YDR137W, strain rgp1, hits give low values 0.964 | locus YDR150W, strain NUM1, hits give low values 0.992 | locus YDR159W, strain sac3, hits give low values 0.974 | locus YDR162C, strain NBP2, hits give low values 0.992 | locus YDR195W, strain ref2 0.974 | locus YDR297W, strain sur2, hits give low values 0.997 | locus YDR318W, strain mcm21, hits give low values 0.995 | locus YDR334W, strain swr1, hits give low values 1.01 | locus YDR335W, strain msn5, hits give low values 1.01 | locus YDR388W, hits give low values 1 | locus YDR392W, strain spt3, hits give low values 0.991 | locus YDR502C, strain sam2, hits give low values 1.01 | locus YEL003W, strain gim4, hits give low values 1 | locus YEL037C, strain rad23, hits give low values 0.998 | locus YEL061C, strain CIN8 (second series), hits give low values 0.997 | locus YEL061C, strain CIN8, hits give low values 0.995 | locus YER015W, strain faa2, hits give low values 1 | locus YER016W, strain bim1, hits give low values 0.99 | locus YER110C, hits give low values 0.999 | locus YER111C, strain swi4, hits give low values 0.986 | locus YER155C, strain BEM2 (second series), hits give low values 0.97 | locus YER155C, strain BEM2, hits give low values 0.999 | locus YER167W, strain BCK2, hits give low values 1 | locus YFR010W, strain ubp6, hits give low values 1 | locus YGL078C, strain dbp3, hits give low values 0.992 | locus YGL086W, strain mad1, hits give low values 1 | locus YGL167C, strain pmr1, hits give low values 1 | locus YGL173C, strain kem1, hits give low values 0.993 | locus YGL227W, strain vid30, hits give low values 0.993 | locus YGL240W, strain doc1, hits give low values 0.996 | locus YGL248W, strain PDE1, hits give low values 1.02 | locus YGL253W, strain hxk2, hits give low values 0.995 | locus YGR078C, strain PAC10, hits give low values 0.994 | locus YGR135W, strain pre9, hits give low values 0.997 | locus YGR229C, strain SMI1, hits give low values 1 | locus YGR252W, strain gcn5, hits give low values 1.19 | locus YHR013C, strain ard1, hits give low values 0.983 | locus YHR027C, strain rpn1, hits give low values 1 | locus YHR030C, strain SLT2, hits give low values 0.998 and 0.973 | locus YHR079C, strain IRE1 (second series), hits give low values 0.996 | locus YHR079C, strain IRE1, hits give low values 0.964 | locus YHR094C, strain hxt1, hits give low values 0.957 | locus YHR129C, strain ARP1, hits give low values 0.999 | locus YHR142W, strain chs7, hits give low values 0.992 | locus YHR200W, strain rpn10, hits give low values 0.986 | locus YIL066C, strain RNR3, hits give low values 1.01 | locus YIL073C, strain SPO22, hits give low values 0.978 | locus YIL125W, strain kgd1, hits give low values 0.988 | locus YIR030C, strain dcg1, hits give low values 0.998 | locus YJL092W, strain hpr5, hits give low values 0.995 | locus YJL095W, strain BCK1 (second series), hits give low values 0.994 | locus YJL095W, strain BCK1, hits give low values 0.985 and 0.986 | locus YJL115W, strain asf1, hits give low values 1 | locus YJL129C, strain trk1, hits give low values 1.02 | locus YJL134W, strain LCB3, hits give low values 0.997 | locus YJL154C, strain vps35, hits give low values 0.997 | locus YJL164C, strain tpk1, hits give low values 0.997 | locus YJL166W, strain qcr8, hits give low values 1 | locus YJL168C, strain set2, hits give low values 0.996 | locus YJL187C, strain SWE1 (second series), hits give low values 0.992 | locus YJR043C, strain POL32, hits give low values 0.985 | locus YJR066W, strain TOR1, hits give low values 0.912
